Data published in PubChem BioAssay.
Activity calls are given as the source filed them.

Key:
[1] = E. coli DRC41 culture turbidity changes, primary screen, E. coli filamentation inducer project, strain DRC41, OD650, 48 h (AID 1152);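 note: E. coli MC1000 strain DRC41 lacking acrAB efflux pump and sulA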; conditions: E. coli DRC41 (acrAB sulA), higher = more signal, called active from +8 up or from −8 down
[2] = small-molecule binders of probe aLefty1, primary screen, biochemical, small-molecule microarray, 635/667 nm fluorescence (AID 1153); conditions: higher = more signal;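 note: score merges spot fluorescence with signal-to-noise ratio from the scanned slide images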
[3] = PSAC antagonists in infected red cells, primary screen, cell-based, P. falciparum Indochina, OD700, 1 h (AID 1154); conditions: P. falciparum Indochina infected RBC osmotic lysis, higher = more signal, called active from +8 up or from −8 down
[4] = PSAC antagonists in infected red cells, primary screen, cell-based, P. falciparum Indochina, OD700, 2 h (AID 1155);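 note: lysis reports solute entry through the parasite surface anion channel PSAC; channel blockers reduce lysis of infected cells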; conditions: P. falciparum Indochina infected erythrocytes, osmotic lysis OD700; higher = more signal, called active from +8 up or from −8 down
[5] = osmotic lysis modulators in infected erythrocytes, primary screen, PSAC antagonist project, cell-based, P. falciparum Indochina, OD700, 3 h (AID 1156); conditions: higher = more signal, called active from +8 up or from −8 down
[6] = PSAC antagonists in infected red cells, primary screen, cell-based, P. falciparum Indochina, OD700, 18 h (AID 1157); conditions: P. falciparum Indochina infected erythrocytes, osmotic lysis OD700, 18 h; higher = more signal, called active from +8 up or from −8 down
[7] = modulators of S6 phosphorylation in cells, primary screen, cell-based, A549, cytoblot, luminescence, serum-stimulated (AID 1158); conditions: A549 phospho-S6 cytoblot, 5 h, higher = more signal;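 note: serum-stimulated A549 lung adenocarcinoma cells; signal is phosphorylated S6 detected by cytoblot immunostaining with HRP secondary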
[8] = target: NADPH oxidase 2 (Homo sapiens) (UniProt P04839); assay: NOX2-dependent H2O2 signal modulators, primary screen, NOX inhibitor project, cell-based, HEK293-NOX2, PMA-stimulated, Amplex Red fluorescence (AID 1159); conditions: 45 min, higher = more signal, called active from +8 up or from −8 down; note: test concentration not given here
[9] = target: NADPH oxidase 4 (Homo sapiens) (UniProt Q9NPH5); assay: NOX4-dependent H2O2 signal modulators, primary screen, NOX inhibitor project, cell-based, HEK293-NOX4, tetracycline-induced, Amplex Red fluorescence (AID 1160); conditions: 45 min, higher = more signal, called active from +8 up or from −8 down
[10] = target: NADPH oxidase 5 (Homo sapiens) (UniProt Q96PH1); assay: NOX5-dependent H2O2 signal modulators, primary screen, NOX inhibitor project, cell-based, HEK293-NOX5, Amplex Red fluorescence (AID 1161); conditions: HEK293-NOX5, ionomycin, 45 min, higher = more signal
[11] = A549 cell viability effects, profiling panel, calcein-AM fluorescence, 48 h, basal (AID 1162); conditions: higher = more signal; note: test concentration not given here
[12] = adipocyte viability effects, profiling panel, cell-based, 3T3-L1 adipocytes, calcein-AM fluorescence, 48 h, basal (AID 1163); conditions: 3T3-L1 adipocytes viability, higher = more signal; note: test concentration not given here
[13] = HepG2 cell viability effects, profiling panel, calcein-AM fluorescence, 48 h, basal (AID 1164); conditions: higher = more signal; note: test concentration not given here
[14] = MM1S cell viability effects, profiling panel, calcein-AM fluorescence, 48 h, basal (AID 1165); conditions: higher = more signal;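 note: viability of MM1S multiple myeloma cells under basal unstimulated conditions; test concentration not given here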
[15] = basal RPMI8226 viability, no added stimulus, profiling panel, cell-based, calcein-AM fluorescence, 48 h, PK04 Diversity Set (AID 1166); conditions: RPMI8226 myeloma viability, higher = more signal;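 note: cells grown under basal conditions without added stimulus; test concentration not given here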
[16] = basal HepG2 mitochondrial membrane potential changes, profiling panel, cell-based, JC-1 fluorescence, 24 h, 100 nL compound (AID 1167); conditions: higher = more signal; note: test concentration not given here
[17] = basal 3T3-L1 adipocyte mitochondrial potential changes, profiling panel, cell-based, JC-1 fluorescence, 3T3-L1 adipocytes, 24 h, 100 nL compound (AID 1168); conditions: JC-1 mitochondrial fluorescence, higher = more signal, called active from +8 up or from −8 down; note: test concentration not given here
[18] = basal RPMI8226 mitochondrial membrane potential changes, profiling panel, cell-based, JC-1 fluorescence, 24 h, 100 nL compound (AID 1169); conditions: RPMI8226 myeloma, JC-1 mitochondrial potential fluorescence, higher = more signal; note: test concentration not given here
[19] = basal MM1S mitochondrial membrane potential changes, profiling panel, cell-based, JC-1 fluorescence, 24 h, 100 nL compound (AID 1170); conditions: higher = more signal; note: test concentration not given here
[20] = A549 lung cancer cell viability effects, profiling panel, resazurin fluorescence, 24 h, PK04 Diversity Set (AID 1171); conditions: higher = more signal, called active from +8 up or from −8 down; note: test concentration not given here

Sequence of NADPH oxidase 2 (Homo sapiens) (P04839 whole entry, looked up): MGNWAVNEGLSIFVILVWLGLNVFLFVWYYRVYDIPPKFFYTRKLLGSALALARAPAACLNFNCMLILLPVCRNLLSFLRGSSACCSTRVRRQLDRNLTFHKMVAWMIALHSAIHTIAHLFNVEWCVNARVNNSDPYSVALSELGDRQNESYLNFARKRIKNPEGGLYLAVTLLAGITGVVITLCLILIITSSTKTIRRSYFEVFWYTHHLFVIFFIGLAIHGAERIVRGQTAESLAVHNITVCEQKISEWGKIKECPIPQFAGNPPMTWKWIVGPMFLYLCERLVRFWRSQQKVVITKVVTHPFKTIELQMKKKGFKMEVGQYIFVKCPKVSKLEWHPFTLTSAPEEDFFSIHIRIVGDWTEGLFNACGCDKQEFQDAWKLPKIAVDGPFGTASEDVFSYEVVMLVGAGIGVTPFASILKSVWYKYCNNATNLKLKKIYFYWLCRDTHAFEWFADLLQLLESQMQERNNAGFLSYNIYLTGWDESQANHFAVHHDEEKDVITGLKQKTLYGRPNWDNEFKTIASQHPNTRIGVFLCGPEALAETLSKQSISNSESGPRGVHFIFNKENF
Sequence of NADPH oxidase 5 (Homo sapiens) (Q96PH1 whole entry, looked up): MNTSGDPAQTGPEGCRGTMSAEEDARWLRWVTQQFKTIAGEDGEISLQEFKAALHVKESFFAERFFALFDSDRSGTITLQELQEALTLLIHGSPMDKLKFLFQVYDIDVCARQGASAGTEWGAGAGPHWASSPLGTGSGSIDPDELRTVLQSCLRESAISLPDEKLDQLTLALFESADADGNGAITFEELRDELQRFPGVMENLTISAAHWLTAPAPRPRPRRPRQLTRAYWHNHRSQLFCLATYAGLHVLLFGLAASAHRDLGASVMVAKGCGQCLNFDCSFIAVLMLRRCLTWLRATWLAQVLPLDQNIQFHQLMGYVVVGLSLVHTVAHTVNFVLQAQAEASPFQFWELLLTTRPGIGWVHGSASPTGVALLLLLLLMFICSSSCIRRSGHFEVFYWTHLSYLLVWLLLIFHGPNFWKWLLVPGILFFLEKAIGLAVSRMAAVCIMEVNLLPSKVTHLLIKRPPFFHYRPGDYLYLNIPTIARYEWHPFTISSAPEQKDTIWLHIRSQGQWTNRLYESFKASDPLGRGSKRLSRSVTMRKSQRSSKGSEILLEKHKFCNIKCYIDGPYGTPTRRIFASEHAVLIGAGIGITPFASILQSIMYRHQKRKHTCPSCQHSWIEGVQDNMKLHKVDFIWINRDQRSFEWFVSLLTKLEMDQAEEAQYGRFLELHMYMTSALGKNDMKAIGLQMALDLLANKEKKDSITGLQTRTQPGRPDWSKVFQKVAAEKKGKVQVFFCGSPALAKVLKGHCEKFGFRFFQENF
Sequence of NADPH oxidase 4 (Homo sapiens) (Q9NPH5 whole entry, looked up): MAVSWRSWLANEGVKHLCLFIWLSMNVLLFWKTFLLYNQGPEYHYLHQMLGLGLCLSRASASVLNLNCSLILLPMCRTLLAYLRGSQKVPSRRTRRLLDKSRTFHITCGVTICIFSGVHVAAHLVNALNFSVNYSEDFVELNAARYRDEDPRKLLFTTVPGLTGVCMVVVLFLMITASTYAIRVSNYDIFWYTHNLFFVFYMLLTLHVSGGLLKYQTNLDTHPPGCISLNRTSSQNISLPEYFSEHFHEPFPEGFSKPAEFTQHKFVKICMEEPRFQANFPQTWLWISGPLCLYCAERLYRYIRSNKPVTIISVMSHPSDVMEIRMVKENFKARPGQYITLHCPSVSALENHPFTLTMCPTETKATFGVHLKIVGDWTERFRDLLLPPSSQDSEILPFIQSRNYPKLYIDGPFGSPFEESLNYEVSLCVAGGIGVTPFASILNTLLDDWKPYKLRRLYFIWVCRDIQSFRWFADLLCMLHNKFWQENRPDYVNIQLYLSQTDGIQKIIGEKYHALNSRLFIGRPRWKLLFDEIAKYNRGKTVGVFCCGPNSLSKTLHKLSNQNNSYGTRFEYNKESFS

For CCCC[C@@H]1C[C@H]1[C@@H](NC(=O)Cc1ccccc1)c1ccc(Cl)cc1, the z-score [1] was -1.71 (inactive), the composite z-score [2] was 0.509 and the z-score [3] was 1.15 (inactive). For the same compound, the z-score [4] was 1.03 (inactive), the z-score [5] was 2.18 (inactive) and the z-score [6] was 1.53 (inactive). The z-score [7] was -1.06, the z-score [8] was -0.795 (inactive) and the z-score [9] was -0.195 (inactive). For the same compound, the z-score [10] was 1.88, the z-score [11] was -1.07 and the z-score [12] was -0.669. The z-score [13] was -1.9, the z-score [14] was -3.46 and the z-score [15] was -4.66. For the same compound, the z-score [16] was -4.92, the z-score [17] was -1.27 (inactive) and the z-score [18] was -0.906. For the same compound, the z-score [19] was -2.89 and the z-score [20] was 3.48 (inactive).

In the case of Cc1ccc(S[C@]2(C(=O)NCCN3CCOCC3)CC(=O)N(C3CCCCC3)[C@@H]2c2ccc(CO)cc2I)cc1, the z-score [1] is reported as 0.465 (inactive), the composite z-score [2] is reported as -0.174 and the z-score [3] is reported as 6.63 (inactive). The z-score [4] was 0.86 (inactive), the z-score [5] was 1.68 (inactive) and the z-score [6] was 0.622 (inactive). The z-score [7] was -0.439, the z-score [8] was 0.832 (inactive) and the z-score [9] was 0.11 (inactive). For the same compound, the z-score [10] was 2.6, the z-score [11] was 0.312 and the z-score [12] was 0.0138. For the same compound, the z-score [13] was 0.293, the z-score [14] was -2.42 and the z-score [15] was -2.46. For the same compound, the z-score [16] was 2.54, the z-score [17] was 0.11 (inactive) and the z-score [18] was -0.457. For the same compound, the z-score [19] was -1.53 and the z-score [20] was 2.04 (inactive).

In the case of COCCOC(=O)N1C(=O)[C@@]2(c3cc(C#CCCO)ccc31)[C@H](c1ccccc1OCCO)N1[C@H](c3ccccc3)[C@H](c3ccccc3)OC(=O)[C@H]1[C@@H]2C(=O)N1CCc2cc(OC)c(OC)cc2C1, the z-score [1] is reported as 0.891 (inactive), the composite z-score [2] is reported as 0.265 and the z-score [3] is reported as 2.43 (inactive). The z-score [4] was 1.97 (inactive), the z-score [5] was 0.276 (inactive) and the z-score [6] was 1.12 (inactive). The z-score [7] was 0.199, the z-score [8] was 1.15 (inactive) and the z-score [9] was 1.15 (inactive). The z-score [10] was 0.0359, the z-score [11] was 1.14 and the z-score [12] was 0.251. The z-score [13] was 1.37, the z-score [14] was 0.713 and the z-score [15] was 0.503. The z-score [16] was 1.13, the z-score [17] was 0.808 (inactive) and the z-score [18] was -0.361. The z-score [19] was -1.04 and the z-score [20] was 0.646 (inactive).

In the case of CCOC(=O)C1=CC[C@@H](c2ccccc2)N(S(=O)(=O)C[Si](C)(C)C)[C@H]1c1ccccc1, the z-score [1] is reported as -2.2 (inactive), the composite z-score [2] is reported as 0.0437 and the z-score [3] is reported as 2.05 (inactive). The z-score [4] was 1.83 (inactive), the z-score [5] was 0.0192 (inactive) and the z-score [6] was 0.999 (inactive). For the same compound, the z-score [7] was -0.692, the z-score [8] was 0.324 (inactive) and the z-score [9] was -1.26 (inactive). For the same compound, the z-score [10] was 0.839, the z-score [11] was -0.96 and the z-score [12] was 0.147. The z-score [13] was 0.0425, the z-score [14] was 0.0106 and the z-score [15] was 0.242. The z-score [16] was -1.37, the z-score [17] was -0.479 (inactive) and the z-score [18] was -0.687. For the same compound, the z-score [19] was -0.667 and the z-score [20] was 0.946 (inactive).

With COC(=O)[C@@]1(Cc2ccc(F)cc2)[C@H]2c3cc(C(=O)N(C)C)n(CCN4CCOCC4)c3C[C@H]2CN1C(=O)c1ccccc1 the z-score [1] was -1.43 (inactive), the composite z-score [2] was 0.865 and the z-score [3] was -0.64 (inactive). For the same compound, the z-score [4] was -0.738 (inactive), the z-score [5] was 0.922 (inactive) and the z-score [6] was -1.9 (inactive). The z-score [7] was 0.537, the z-score [8] was 0.482 (inactive) and the z-score [9] was 0.523 (inactive). It also gave a z-score [10] of -0.757, a z-score [11] of -1.27 and a z-score [12] of 0.234. It also gave a z-score [13] of -0.796, a z-score [14] of -1.05 and a z-score [15] of -0.995. For the same compound, the z-score [16] was -0.738, the z-score [17] was -0.318 (inactive) and the z-score [18] was -0.245. For the same compound, the z-score [19] was -0.28 and the z-score [20] was 0.389 (inactive).

With COC(=O)Cn1c(C(=O)N(C)C)cc2c1C[C@H]1CN(C(=O)c3ccccc3)[C@@](Cc3ccc(OC)cc3)(C(=O)OC)[C@@H]21 the z-score [1] was -1.35 (inactive), the composite z-score [2] was 0.546 and the z-score [3] was 2.81 (inactive). For the same compound, the z-score [4] was 0.765 (inactive), the z-score [5] was 1.04 (inactive) and the z-score [6] was 0.765 (inactive). The z-score [7] was -0.62, the z-score [8] was 0.494 (inactive) and the z-score [9] was -0.539 (inactive). The z-score [10] was 0.813, the z-score [11] was -0.199 and the z-score [12] was -0.714. It also gave a z-score [13] of 0.496, a z-score [14] of 0.611 and a z-score [15] of -0.734. The z-score [16] was 3.44, the z-score [17] was -0.881 (inactive) and the z-score [18] was -0.329. The z-score [19] was -1.36 and the z-score [20] was -0.31 (inactive).

With CCCCN1CC=CC23O[C@@H]4/C=C\CCC(C)OC(=O)C4[C@H]2C(=O)N(C(C)CO)[C@@H]3C1=O (stereo not given in full) the z-score [1] was 0.0581 (inactive), the composite z-score [2] was -0.331 and the z-score [3] was 1.82 (inactive). The z-score [4] was -0.0918 (inactive), the z-score [5] was 1.19 (inactive) and the z-score [6] was 0.16 (inactive). For the same compound, the z-score [7] was -0.0969, the z-score [8] was 0.809 (inactive) and the z-score [9] was -0.42 (inactive). The z-score [10] was 1.27, the z-score [11] was -0.425 and the z-score [12] was -0.708. The z-score [13] was 0.201, the z-score [14] was 0.646 and the z-score [15] was -0.474. The z-score [16] was -0.318, the z-score [17] was -0.382 (inactive) and the z-score [18] was -0.726. For the same compound, the z-score [19] was -1.13 and the z-score [20] was -0.016 (inactive).

For COc1cc2c(cc1O)C(c1ccc(CN3CCCC3)cc1)N(Cc1cccc(OC(F)(F)F)c1)CC2 (stereo not given), the z-score [1] was -4.5 (inactive), the composite z-score [2] was -0.131 and the z-score [3] was 12.3 (active). The z-score [4] was 2.62 (inactive), the z-score [5] was -0.608 (inactive) and the z-score [6] was 1.14 (inactive). For the same compound, the z-score [7] was -0.223, the z-score [8] was -8.71 (active) and the z-score [9] was -4.77 (inactive). The z-score [10] was -6.04, the z-score [11] was -4.78 and the z-score [12] was 0.0154. The z-score [13] was -5.64, the z-score [14] was -3.22 and the z-score [15] was -4.48. The z-score [16] was -3.43, the z-score [17] was 1.04 (inactive) and the z-score [18] was -0.955. For the same compound, the z-score [19] was -2.64 and the z-score [20] was -4.45 (inactive).

With O=C1c2ccccc2[C@@]2(Cc3ccccc3N(Cc3ccccc3)C2=O)[C@H](c2ccc(CO)cc2)N1Cc1ccccc1 the z-score [1] was -0.757 (inactive), the composite z-score [2] was -0.147 and the z-score [3] was -0.0384 (inactive). For the same compound, the z-score [4] was 0.0732 (inactive), the z-score [5] was 0.0046 (inactive) and the z-score [6] was -0.11 (inactive). The z-score [7] was 0.244, the z-score [8] was 0.0584 (inactive) and the z-score [9] was 0.572 (inactive). For the same compound, the z-score [10] was -0.107, the z-score [11] was -0.574 and the z-score [12] was -0.269. The z-score [13] was -0.643, the z-score [14] was 0.0744 and the z-score [15] was -0.851. For the same compound, the z-score [16] was -0.0723, the z-score [17] was -0.271 (inactive) and the z-score [18] was 0.167. The z-score [19] was -0.353 and the z-score [20] was -0.381 (inactive).
